Data published in PubChem BioAssay (NCI).
About 79,000 compounds went through this panel and 15% of them were active in at least one assay; those are over-represented in the sample as a whole. Cut-off read from the data, not from the text of the source: active = growth inhibition above about 70%; inactive = the rest.

Tests used:
[1] = NCI Yeast Anticancer Drug Screen. Data for the rad50 strain (AID 155);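 note: 0% = growth of vehicle-only cultures of the same strain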; settings: S. cerevisiae rad50 strain growth inhibition; at 50.0 µM; stronger effect = higher value
Outline: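 Compounds were tested on a yeast strain with an engineered DNA damage repair alteration; the reported value is growth inhibition normalised to vehicle treatment.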

[2] = NCI Yeast Anticancer Drug Screen. Data for the mec2-1 strain (AID 157); settings: S. cerevisiae mec2-1 strain, at 50.0 µM, stronger effect = higher value
Outline: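 Yeast mec2-1 mutant treated with compound. Readout: growth inhibition vs vehicle controls.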

[3] = NCI Yeast Anticancer Drug Screen. Data for the sgs1 mgt1 strain (AID 161);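 note: 0% = growth of cultures given vehicle only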; settings: S. cerevisiae sgs1 mgt1 strain, at 50.0 µM, stronger effect = higher value
Outline: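 Read-out: growth inhibition vs vehicle controls. Cells: mutant yeast strain deficient in DNA damage repair.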

[4] = NCI Yeast Anticancer Drug Screen. Data for the cln2 rad14 strain (AID 165);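 note: 0% = growth equal to vehicle treated cultures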; settings: S. cerevisiae cln2 rad14 strain, at 50.0 µM, stronger effect = higher value
Outline: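 cln2 rad14 yeast strain; compound exposure; growth inhibition read vs vehicle controls.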

[5] = NCI Yeast Anticancer Drug Screen. Data for the bub3 strain (AID 167); settings: S. cerevisiae bub3 mutant strain, at 50.0 µM, stronger effect = higher value
Outline: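 Growth of a checkpoint-deficient yeast mutant is measured after compound exposure. Values represent inhibition relative to vehicle.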

[6] = NCI Yeast Anticancer Drug Screen. Data for the mlh1 rad18 strain (AID 175); settings: S. cerevisiae mlh1 rad18 strain growth inhibition; at 50.0 µM; stronger effect = higher value
Outline: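 Yeast w/ defined DNA-repair lesions; compound exposure; growth vs vehicle controls → % inhibition.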

Measured: growth inhibition

CC1=Nc2cc(C)c(C)cc2NC(=O)C1
inactive: [1] -16.8% | [2] -43.9% | [3] -6.1% | [4] 20.4% | [5] -21.9% | [6] -1.7%

Cn1nnc(C(=O)O)n1
inactive: [1] -7.75% | [2] -4.35% | [3] -4.7% | [4] -19.8% | [5] -11.4% | [6] -10.8%

Cc1cc(=O)oc2c(CNC(Cc3ccccc3)C(=O)O)c(O)ccc12 (stereo unspecified)
inactive: [1] -39.4% | [2] -40.6% | [3] -24.3% | [4] -21.1% | [5] -22.1% | [6] -69%

O=C(CCc1cc(O)cc(O)c1)NCCc1cc(O)cc(O)c1
inactive: [1] 6.55% | [2] 5.9% | [3] 17.4% | [4] 26.4% | [5] 8.8% | [6] -46%

Cc1cc(=O)n(-c2c(C)cccc2Cl)c(/C=C(\O)c2ccncc2)n1
inactive: [1] 4.25% | [2] -2.65% | [3] 3.8% | [4] 8.3% | [5] 4.15% | [6] 2.85%

C=C1C(=O)OC2C1C(OC(=O)/C(C)=C/C)CC1(C)C(=O)CCC(=C)C21 (stereo unspecified)
inactive: [1] 38.3% | [2] 47% | [3] 52.8% | [4] 44.1% | [5] 52.8% | [6] 63.6%

C(=C\c1ccc(OCc2ccccc2)cc1)/c1ccc(OCc2ccccc2)cc1
inactive: [1] -5.5% | [2] -13.7% | [3] -13.6% | [4] -7.6% | [5] -24.6% | [6] -26%

O=C(NC(CC(NC(=O)OCc1ccccc1)NC(=O)OCc1ccccc1)NC(=O)OCc1ccccc1)OCc1ccccc1
inactive: [1] -2.55% | [2] 7.1% | [3] -0.1% | [4] 5.6% | [5] 0.85% | [6] -4.55%

COc1ccc(Cc2cn(C)cc(Cc3ccc(OC)cc3)c2=O)cc1
inactive: [1] 4.7% | [2] 0.8% | [3] 7.15% | [4] -7.45% | [5] -1.2% | [6] -4.45%

CC(C#N)Nc1ccc(Oc2ccc(C(C)(C)c3ccc(Oc4ccc(NC(C)C#N)cc4)cc3)cc2)cc1 (stereo unspecified)
inactive: [1] 6.25% | [2] -2.6% | [3] -8.3% | [4] 7.1% | [5] -23.6% | [6] -40.1%

CCCCOCCOC(=O)C(C)O (stereo unspecified)
inactive: [1] 18.9% | [2] 13.7% | [3] 11.9% | [4] 6.6% | [5] -1% | [6] 6.4%

CCC12CC(=O)CCC1CCc1ccc(OC)c(OC)c12 (stereo unspecified)
inactive: [1] -14.6% | [2] 15.9% | [3] -2.4% | [4] -7.2% | [5] 18.4% | [6] 22.2%

CS(=O)(=O)c1ccc(C=O)cc1
inactive: [1] 12.8% | [2] 6% | [3] 2.25% | [4] -3.8% | [5] -1.4% | [6] 8.3%

CSc1nc2nc[nH]c2c(=O)[nH]1
inactive: [1] 3.45% | [2] 0.3% | [3] -16.2% | [4] -14.2% | [5] -1.85% | [6] -3.65%

O=C(Cc1ccccc1)NC(CSSCC(NC(=O)Cc1ccccc1)C(=O)O)C(=O)O (stereo unspecified)
inactive: [1] 26.3% | [2] 10.8% | [3] 36.6% | [4] -37.1% | [5] 3.2% | [6] 11.1%

O=C(N/C(=C\c1ccc([N+](=O)[O-])cc1)c1nc2ccccc2[nH]1)c1ccccc1
inactive: [1] 29.1% | [2] 6.55% | [3] 8.35% | [4] -37.9% | [5] 17.9% | [6] 23.8%

CCC1N(C)CCCN1C
inactive: [1] 9.25% | [2] -2.9% | [3] 10.2% | [4] 0.95% | [5] 0.9% | [6] 6.55%

CCC1=C(C)/C(=C/c2[nH]c(C)cc2C)N=C1C
inactive: [1] 5.5% | [2] 0.95% | [3] 3.65% | [4] -54.6% | [5] 0.25% | [6] 12.2%

CC1(C)CC[C@]2(C(=O)O)CC[C@]3(C)C(=CC[C@@H]4[C@@]5(C)CC[C@@H]6OC(C)(C)OC[C@@]6(C)[C@@H]5CC[C@]43C)[C@H]2C1
inactive: [1] 3.7% | [2] 10.8% | [3] -19.9% | [4] -5.1% | [5] -8.65% | [6] -62.6%

CN(C)N=Nc1c(F)cc(F)c(F)c1F
inactive: [1] 4.75% | [2] 3.35% | [3] -9% | [4] -14.2% | [5] 7.3% | [6] -4.05%

COC(C(O)C(O)C(O)C(O)CO)n1cnc2cncnc21 (stereo unspecified)
inactive: [1] 4.05% | [2] 5.45% | [3] 7.8% | [4] 2.9% | [5] -4.2% | [6] 2.45%

Brc1ccc(C(c2ccc(Br)cc2)C(Br)(Br)Br)cc1
inactive: [1] 2.8% | [2] 3.75% | [3] 1.9% | [4] -12.9% | [5] 1.5% | [6] 8.2%

CN1NC(=O)SC(=O)c2ccccc2C1=O
inactive: [1] -16.4% | [2] 22% | [3] 0.1% | [4] -12.1% | [5] 0.15% | [6] 0.65%

CC(=O)CC(=O)C(F)(F)F
inactive: [1] 14% | [2] -3.35% | [3] -20.5% | [4] 9.8% | [5] 7.3% | [6] 4.75%

NCCNCCCNC(=O)c1cc(-c2ccccc2)nc2ccccc12
inactive: [1] -18.8% | [2] -6.35% | [3] -1.7% | [4] -11.9% | [5] 14.9% | [6] -3.95%

CCCN=C1NS(=O)(=O)c2ccccc21
inactive: [1] 8.35% | [2] -14.8% | [3] -15.3% | [4] -11.8% | [5] -7.55% | [6] -7.7%

CN(C)c1ccc(/C=c2\sc3nnc(Cc4ccccc4)n3c2=O)cc1
inactive: [1] -7.8% | [2] -13.6% | [3] -0.25% | [4] 11.1% | [5] 11.1% | [6] 1.35%

COc1ccc(C(C)=O)c(O)c1
inactive: [1] -10.4% | [2] -15.2% | [3] -10.2% | [4] -3.7% | [5] 3.2% | [6] 5.2%

CNC(=O)c1ccccc1S(=O)Cc1ccc(Br)cc1 (stereo unspecified)
inactive: [1] -19.1% | [2] -30.2% | [3] -17.6% | [4] 8.35% | [5] 22.7% | [6] -0.95%

COc1ccc(OC(=O)Nc2cccc(Cl)c2)cc1
inactive: [1] 8.4% | [2] 39.1% | [3] 29.8% | [4] -11.3% | [5] 31.4% | [6] 55.6%

Cn1c(-c2ccc(-c3cc(-c4cccs4)c(-c4cccs4)n3C)cc2)cc(-c2cccs2)c1-c1cccs1
inactive: [1] 11.7% | [2] -15% | [3] 14.8% | [4] -16.9% | [5] 1.55% | [6] 17.8%

CCC(C(=O)O)=C1CCCCC1
inactive: [1] 11.1% | [2] -8.15% | [3] -0.35% | [4] 9.15% | [5] 5.85% | [6] -3.9%

CC1(c2nc3ccccc3[nH]2)CCC(C(=O)O)C(C)(C)O1 (stereo unspecified)
inactive: [1] 1.75% | [2] -11.2% | [3] -18.4% | [4] 15.6% | [5] -19.6% | [6] -32.9%

O=C(O)CCc1ccc(-c2ccccc2)[nH]1
inactive: [1] -14.3% | [2] -6.95% | [3] -11.7% | [4] 1.35% | [5] -29.1% | [6] -16.6%

COc1ccc(CN2CCCN(Cc3ccc(OC)cc3OC)C2c2ccc(N(C)C)cc2)c(OC)c1
inactive: [1] 39.9% | [2] 14.5% | [3] 21.1% | [4] 3.6% | [5] 15.7% | [6] 12.1%

CC(C)CCCC(C)CCCl (stereo unspecified)
inactive: [1] 3.85% | [2] -1.1% | [3] -5.85% | [4] 1.95% | [5] 3.2% | [6] -0.2%

CCSCCC(C)(N)C(=O)O (stereo unspecified)
inactive: [1] -7.35% | [2] -8.85% | [3] -12.3% | [4] -38.7% | [5] 2.3% | [6] -3.7%

CC(=O)c1cccc(NC(=O)Oc2ccc(Cl)cc2Cl)c1
inactive: [1] 4.55% | [2] 17.9% | [3] 3.25% | [4] 1% | [5] 11.3% | [6] 4.3%

COc1ccc2ncc(COC(=O)Nc3ccccc3)c(COC(=O)Nc3ccccc3)c2c1
inactive: [1] 22% | [2] -6.2% | [3] 11.8% | [4] 5.65% | [5] -7.4% | [6] 6.1%

C#CCOC(=O)c1ccccc1O
inactive: [1] 15.2% | [2] 2.8% | [3] 17.4% | [4] 13.4% | [5] 16.9% | [6] 12.2%

COCC12CCC(OC)C34C5CC6(O)C(OC)CC(OC(C)=O)(C5C6OC(=O)c5ccccc5)C(C(OC)C13)C4N(C)C2 (stereo unspecified)
inactive: [1] -24.5% | [2] -23.8% | [3] -26.5% | [4] -8.9% | [5] -1.45% | [6] -77.5%
